Measurements reported in PubChem BioAssay AID1508625 (Wald Lab, School of Medicine, Case Western Reserve …, 2021).

Assay: small molecules boosting NK-mediated OVCAR3 lysis – imaging, primary NK cells, calcein-AM imaging, primary screen (AID 1508625);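 note: compound given to NK cells 16 h before adding targets at 1.5 to 1 ratio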;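 for z-score: more negative robust z means stronger NK killing of tumor cells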
Conditions: OVCAR3 lysis by primary NK cells, at 5 µM; z-score: measured here: robust Z-score, single-point normalisation

Row | Structure (SMILES) | corrected activity, negative = more killing [%] | z-score
1 | O=c1[nH]c2ccc(N=Cc3ccc(-c4ccc([N+](=O)[O-])cc4)o3)cc2[nH]1 | -0.571 | -0.17
2 | O=C(c1ccccc1F)N1CCN(c2cc(N3CCCCC3)c(F)cc2[N+](=O)[O-])CC1 | -2.72 | -0.843
3 | Cc1cccc(C(=O)N2N=C(C(F)(F)F)CC2(O)C(C)(C)C)c1 (configuration not stated) | -2.49 | -0.95
4 | COc1ccccc1CNC(=O)c1sc2ncnc(N3CCOCC3)c2c1C | -0.847 | -0.308
5 | COCCNCCCOc1cccc(Br)c1 | -1.7 | -0.634
6 | COc1ccc(OC(C)C(=O)Nc2ccc(Br)cc2)cc1 (configuration not stated) | -7.07 | -2.19
7 | Cc1ccccc1OCC(=O)N1N=C2CCCCC2C1(O)C(F)(F)F (configuration not stated) | -5.48 | -2.09
8 | Cc1c(C(=O)NCc2cccs2)oc2ccc(S(=O)(=O)N3CCC(C)CC3)cc12 | -7.39 | -1.84
9 | Cc1ccc(Cl)cc1N1C(=O)CN(Cc2cccs2)C1=S | -2.1 | -0.567
10 | Cc1ccccc1-c1n[nH]c(=S)o1 | -4.65 | -1.65
11 | COc1ccc(C(=O)Nc2ccc(-c3nc4cc(C)cc(C)c4o3)cc2)cc1OC | 2.2 | 0.681
12 | COc1ccc(-c2ccc3c(N)c(C(=O)NCCc4ccc(Cl)cc4)sc3n2)cc1 | -1.65 | -0.492
13 | COc1ccc(C=Nc2ccc(C(N)=O)cc2)cc1 | -2.24 | -0.885
14 | S=C(c1nc2ccccc2[nH]1)N1CCOCC1 | -3.36 | -1.07
15 | CCOC(=O)CCN1C(=O)C(=Cc2cccc(OC)c2)SC1=S | -4.87 | -1.55
16 | COc1c(Cl)cc(Cl)cc1C(=O)n1nc(C)cc1C | -2.7 | -1.06
17 | O=[N+]([O-])c1ccc(N2CCCCC2)cc1NCCc1ccccc1 | -2.78 | -0.86
18 | COc1ccccc1C(=O)CC1(O)C(=O)Nc2ccccc21 (configuration not stated) | -4.9 | -1.82
19 | c1cncc(CNC23CC4CC(CC(C4)C2)C3)c1 | -3.27 | -1.04
20 | O=[N+]([O-])c1ccc(CNC2CCCC2)cc1 | -5.52 | -1.76
21 | Cc1ccc(OCc2ccc([N+](=O)[O-])cc2)cc1C | -1.29 | -0.719
22 | O=[N+]([O-])c1ccc(C=Nn2c(CO)nc3ccccc32)cc1 | -5.03 | -1.6
23 | COC(=O)c1c(NC(=O)c2cc3ccccc3c(=O)o2)sc2c1CCC(C)C2 (configuration not stated) | -0.836 | -0.344
24 | O=C(NCC1CCCO1)Nc1cccc(Cl)c1 (configuration not stated) | 1.53 | 0.544
25 | COc1ccc(S(=O)(=O)NCCc2ccccc2)c2ccccc12 | -3.37 | -1.46
26 | COC(=O)c1cc(NC(=O)c2cc3nc(-c4ccc(Cl)cc4)cc(C(F)(F)F)n3n2)cc(C(=O)OC)c1 | -8 | -2.54
